Compound activity (PubChem BioAssay)
HCMV inh: inhibitors of human cytomegalovirus. HFF cells, HCMV-luciferase reporter, 72 h; active compounds read low. activity change, negative = inhibition, % at 57.5 µM. 4.5% of 410,000 active. AID 1259415; in the data active means activity change below about -60%; inconclusive means no clear call, values can overlap the other calls; inactive means above about -39%
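Two compound doses tested in HFFs infected with HCMV-luciferase, MOI 1 PFU/cell, 72 h at 37C. Lysate luminescence read with OneGlo; data normalized against buffer-only and 10uM Salinomycin inhibitor controls.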
HCV inh: blocks hepatitis C virus. Huh7.5.1 HCVcc-Cre infection, luciferase reporter, 44 h. Potency, µM (series often up to 41.8 µM), for inactives: at the highest dose activity change, negative = inhibition, most hits filed as inhibitors. 3.4% of 340,000 active; active means well fitted inhibition curve with a large enough effect; inconclusive means small, poorly fitted or top-dose-only effect, or another doubt; inactive means no such curve, though single readings can be large or run the other way; further: potency means the concentration at half of the fitted maximal effect
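After 44 h co-culture of compound, cells and HCVcc-Cre (~0.5 moi), substrate is added for 15 min at room temperature and luciferase measured over 15 sec. Cells were seeded at 1,000/well and pre-cultured 4 h.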
Lassa entry inh: inhibitors of Lassa virus binding or cell entry; Lassa virus pseudotype entry inhibition, cell reporter; 1.2% of 300,000 active; Potency, µM (doses to about 37.9 µM), for inactives: top-dose activity change, negative = inhibition, actives largely listed as inhibitors; AID 540256; calls by dose curve; tested in HEK293 cells; further: potency means the concentration at half of the fitted maximal effect; nearly all actives have a fitted effect of over 50% in size
Marburg entry inh: inhibitors of Marburg virus binding or cell entry. Marburg virus pseudotyped entry inhibition, cell reporter. Potency, µM (titrated, usually from 37.8 µM), for inactives: at the top dose activity change, negative = inhibition, most hits filed as inhibitors. 1.8% of 300,000 active. AID 540276; calls by dose curve; tested in HEK293 cells; further: potency means the concentration at half of the fitted maximal effect
FMDV antiviral: antivirals against foot and mouth disease virus; FMDV antiviral cell-based qHTS; Potency, µM (series often up to 57.9 µM), without a hit: top-dose activity change, negative = inhibition, hits mostly inhibitors; 1.2% of 410,000 active; calls by dose curve; tested in HEK293T cells; further: read-out not given here; potency means the concentration at half of the fitted maximal effect; nearly all actives have a fitted effect of over 45% in size
Starred values were filed as active, the others as inactive; [ ] = another dose, or the depositor's remark. Shown are actives, neighbours in structure and some others; about 7.9% of the full set was active somewhere. On the % scale 0 is the no-effect control and ±100 the full control effect.

`Cc1nnsc1S(=O)c1ccc(F)cc1` (stereo not given) gave HCMV inh -68.9*, HCV inh -1.3% and FMDV antiviral inconclusive.
COC(=O)c1c(OCc2ccccc2)cc(=O)n2c1CCN(Cc1cccc(C)n1)CC2 was read as FMDV antiviral -3.0%.
`O=C(CN1CCCC1c1cccs1)Nc1cc(S(=O)(=O)N2CCCC2)ccc1Cl` (stereo not given) gave HCMV inh 2.7, HCV inh inconclusive, Lassa entry inh inconclusive, Marburg entry inh -5.8%[46.1 µM] and FMDV antiviral -20.9%.
For COc1ccc(-n2ncc3c(=O)n(CC(=O)Nc4ccc5c(c4)OCCO5)cnc32)cc1 the results were HCMV inh -60.1*, HCV inh -29.0%, Lassa entry inh inconclusive, Marburg entry inh inconclusive and FMDV antiviral 4.5%.
Cc1ccc(NC(=O)CSc2nccn2Cc2ccc3c(c2)OCO3)c(C)c1 was read as HCMV inh 26.5, Lassa entry inh 4.0%[46.1 µM] and FMDV antiviral 8.0%.
For Cc1ccc(CNC(=O)CCCCCn2c(=O)c3sccc3n(CC(=O)N3CCCCC3C)c2=O)cc1 (stereo not given) the results were HCMV inh -2.5, Lassa entry inh -22.9%[46.1 µM], Marburg entry inh -12.5%[46.1 µM] and FMDV antiviral -18.3%.
O=C(Cn1cc(C(F)(F)F)ccc1=O)N1CCCc2ccccc21 was read as HCMV inh 28.9, HCV inh 6.6%, Lassa entry inh inconclusive, Marburg entry inh 6.5% and FMDV antiviral -8.3%.
Screening O=C(COc1ccc(S(=O)(=O)N2CCOCC2)cc1Cl)NC1CCCCC1 returned HCMV inh 8.2, HCV inh 13.2%, Lassa entry inh -20.4%, Marburg entry inh 3.4% and FMDV antiviral -7.8%.
`COc1ccc(C(=O)c2c(N)sc3c2CCN(C(=O)OC(C)(C)C)C3)cc1` gave HCMV inh -83.8*, HCV inh inconclusive, Lassa entry inh inconclusive, Marburg entry inh inconclusive and FMDV antiviral inconclusive.
COc1ccccc1/C=C/C=N/NC(=O)Cc1cccs1 was read as HCMV inh 21.3, HCV inh inconclusive, Lassa entry inh 0.116µM*, Marburg entry inh inconclusive and FMDV antiviral 45.6%.
`COc1cc(-c2cnc3c(NC=O)cc(-c4cccc(C(F)(F)F)c4)cn23)cc(OC)c1OC` gave HCMV inh -67.2* and FMDV antiviral 20µM*.
CC(=O)N1CCN(c2ccc(NC(=O)c3ccc(C(C)(C)C)cc3)cc2)CC1 was read as HCMV inh -85.6*, HCV inh inconclusive, Lassa entry inh inconclusive and Marburg entry inh inconclusive.
For O=C(Nc1sc2c(c1C(=O)NCc1ccco1)CCCC2)c1cc(=O)c2cc(Cl)ccc2o1 the results were HCMV inh -6.0, Lassa entry inh -1.2%[46.1 µM], Marburg entry inh 1.6%[46.1 µM] and FMDV antiviral -4.1%.
Cc1ccc(Sc2ccc(NC(=O)CCl)cc2)cc1C was read as HCMV inh 26.9, HCV inh inconclusive, Lassa entry inh inconclusive, Marburg entry inh inconclusive and FMDV antiviral 28.2µM*.
CC(C)c1ccc(S(=O)(=O)c2nnn3c2nc(NCCc2ccccc2)c2sccc23)cc1 was read as HCMV inh 9.5, Lassa entry inh 4.0%[46.1 µM] and FMDV antiviral 8.8%.
For COc1ccccc1Nc1nc(-c2cccs2)cs1 the results were HCMV inh 162.7, HCV inh inconclusive, Lassa entry inh inconclusive, Marburg entry inh inconclusive and FMDV antiviral 55.4%.
`COc1cccc(-c2cc(NC=O)c3ncc(-c4cc(OC)c(OC)c(OC)c4)n3c2)c1` gave HCMV inh -81.2* and FMDV antiviral inconclusive.
Fc1ccccc1-c1nc(N2CCN(c3cccc(Cl)c3)CC2)c2ccccc2n1 was read as HCMV inh 2.0, Lassa entry inh -21.4%[46.1 µM] and FMDV antiviral inconclusive.
Screening CC(C)(C)OC(=O)CNC(=O)c1[nH]cnc1C(=O)N[C@@H](Cc1ccccc1)C(=O)OC(C)(C)C returned HCMV inh 9.7, HCV inh -12.5% and FMDV antiviral inconclusive.
Screening COc1cnc(-c2ccccn2)nc1Sc1ccc(Cl)cc1 returned HCMV inh -13.7, HCV inh inconclusive, Lassa entry inh inconclusive, Marburg entry inh inconclusive and FMDV antiviral 8.2%.
CCOC(=O)c1c(NC(=O)CNC2CCCCC2)sc(C)c1C was read as HCMV inh 9.6, HCV inh 10µM*, Lassa entry inh -19.8%[46.1 µM], Marburg entry inh inconclusive and FMDV antiviral -16.0%.
For COc1ccc(S(=O)(=O)N(CC(=O)Nc2cc(C)cc(C)c2)c2ccc(Cl)cc2)cc1 the results were HCMV inh -32.1, Lassa entry inh 8.1%[46.1 µM], Marburg entry inh -15.5%[46.1 µM] and FMDV antiviral 0.0%.
Screening CCCCCCc1cc2cc(C(=O)Nc3cccc(OC)c3)c(=O)oc2cc1O returned HCMV inh -87.9*, HCV inh inconclusive, Lassa entry inh inconclusive, Marburg entry inh inconclusive and FMDV antiviral inconclusive.
CC(C)(C)OC(=O)NCc1ccc(CNC(=O)c2nc[nH]c2C(=O)NCc2ccc(CNC(=O)OC(C)(C)C)cc2)cc1 was read as HCMV inh inconclusive, HCV inh inconclusive and FMDV antiviral 12.6µM*.
CCn1c(-c2cccc(OC)c2)nc2cc(NC(C)=O)cc(C(=O)N3CCCC(C(C)=O)C3)c21 (stereo not given) was read as FMDV antiviral -1.7%.
Screening Cc1cnccc1CN(C)Cc1nc(Cc2ccccc2Cl)no1 returned HCMV inh -60.5*, HCV inh inconclusive, Lassa entry inh inconclusive, Marburg entry inh 3.0%[46.1 µM] and FMDV antiviral inconclusive.
Screening Cc1ccc(C)c(NC(=O)c2cc(S(=O)(=O)N3CCN(c4cccc(Cl)c4)CC3)ccc2F)c1 returned HCMV inh -24.3, Lassa entry inh 3.1%[46.1 µM] and FMDV antiviral 28.7%.
CC(C)c1cc(C(=O)NCc2ccc(F)cc2)no1 was read as HCMV inh 49.8, Lassa entry inh -0.8%[46.1 µM], Marburg entry inh inconclusive and FMDV antiviral 40.4%.
Screening Cc1ccc(-c2nnc(SCC(=O)Nc3ccccc3F)o2)cc1 returned HCMV inh -94.9*, HCV inh -9.1% and FMDV antiviral -9.4%.
Screening CCCCn1c(=N)n(CC(O)COc2ccc(C)cc2)c2ccccc21 (stereo not given) returned HCMV inh -33.8, HCV inh 11.2µM*, Lassa entry inh inconclusive, Marburg entry inh inconclusive and FMDV antiviral inconclusive.
For Cc1cccc(CNC(=O)c2ccc(Cn3c(=O)c4cccn4c4cccnc43)cc2)c1 the results were HCMV inh inconclusive, Lassa entry inh -8.5%[46.1 µM] and FMDV antiviral -15.0%.
Cc1oc(-c2cccc(NC(=O)C3CCCN(C)C3)c2)nc1CNC(=O)c1coc2c1C(=O)CCC2 (stereo not given) was read as FMDV antiviral -3.0%.
`CCN(C(=O)CN1C(=O)c2ccccc2Sc2ccc(C(=O)OC)cc21)c1cccc(C)c1` gave HCMV inh 127.7, Lassa entry inh 0.4%[46.1 µM] and FMDV antiviral 0.0%.
